Molecules are shown by their SMILES. The source made the active and inactive calls. No stated cut-off is given here; in the data, active means inhibition above about 31%; inactive means the rest.

A short description of one assay: MRP1 drug-resistance reversers in H69AR cells – cell-based, doxorubicin co-treatment, pilot screen (AID 601). The conditions noted are these: H69AR cells, CellTiter-Glo, 72 h; compound alone cytotoxicity; at 10 µM. (Cellular ATP, detected with luciferase, serves as a proxy for viable cell number.)
The term viability denotes a read-out of living cells in per cent, often relative to untreated cells. For `Cc1sc2ncnc(OCC(=O)N3CCN(S(=O)(=O)c4ccc(Cl)cc4)CC3)c2c1C`, the viability turned out to be 84.8%.

Regarding `CCOC(=O)CNS(=O)(=O)c1c(C)noc1C`, the viability was 107%.

For `COC(=O)c1onc(C(=O)c2ccccc2)c1C(=O)OC`, the viability was 97.1%.

Turning to `O=C(O)c1cccc(CN2C(=O)SC(Nc3ccccc3)C2=O)c1` (stereo not given), the viability turned out to be 103%.

Regarding `COC(=O)C1C(=O)c2c([nH]c(C(=O)OCCOC(C)C)c2C)CC1C` (stereo not given), the viability turned out to be 99.5%.

Take `CCOC(=O)c1c(NC(=O)CSc2nnc(-c3ccc(OC)cc3)o2)sc2c1CCC2`: the viability turned out to be 82.1%.

For `O=C(c1cccnc1NCc1ccccc1)N1CCOCC1`, the viability was determined as 93.8%.

Take `O=C1CC(N2CCN(c3cccc(C(F)(F)F)c3)CC2)C(=O)N1c1ccccc1` (stereo not given): the viability was found to be 103%.

With `Cc1ccc(N=C2NC(=O)CS2)c(C)c1`, the viability stood at 102%.

On to `O=C(NCc1cccs1)C1CCCN(c2ncccn2)C1` (stereo not given), for which the viability was 94.8%.

Regarding `Cc1cc2ncn(N)c2cc1C`, the viability worked out at 98.8%.

For `COc1ccccc1N1CCN(C(=O)CSc2nc(-c3ccccc3)cc(=O)[nH]2)CC1`, the viability was 88.1%.

In the case of `Cc1nn(-c2ccccc2)c(Cl)c1C(=O)NCC(=O)O`, the viability came out at 113%.

In the case of `COc1nc(N2CCOCC2)nc(-n2cccc2)n1`, the viability was 87.4%.

Take `CCSc1nnc(NC(=O)C(CC)(C(F)(F)F)C(F)(F)F)s1`: the viability is 74%.

On to `COC(=O)C1CCN(C(=O)NC(C)(C)C)CC1`, for which the viability came to 105%.

For `Cc1nn(-c2ccc(Cl)cc2)c2sc(C(=O)N3CCN(c4ccccn4)CC3)cc12`, the viability worked out at 67.2%.

`COc1ccc(Oc2c(C)oc3cc(OC(=O)N4CCOCC4)ccc3c2=O)cc1`: the viability was 101%.

For `C[C@@H]1C[C@H](O)c2cc(Cl)ccc2N1`, the viability came out at 87.1%.

For the molecule `O=C(NCCCNC1CCCCC1)c1ccc(/C=N/O)nc1`, the viability came out at 103%.

Turning to `CC(=O)Nc1ccc(S(=O)(=O)N2CCC(c3nc4ccccc4[nH]3)CC2)cc1`, the viability stood at 93.6%.

For the molecule `CCOc1ccc(S(=O)(=O)Nc2ccccc2C(=O)Nc2ccccc2N2CCOCC2)cc1`, the viability is 93.4%.

As for `O=C(c1ccc(COc2c(F)c(F)c(F)c(F)c2F)o1)N1CCOCC1`, the viability came out at 88%.

As to `CC(C)[C@H](NC(=O)NC1CCCC1)C(=O)O`, the viability came out at 104%.

Regarding `CCOC(=O)C(C)(C)Sc1nc2c(cnn2-c2ccc(C)cc2)c(=O)[nH]1`, the viability amounted to 79.9%.

With `COc1ccccc1NC(=O)c1ccc(COc2ccccc2OC)o1`, the viability was found to be 97.2%.

Turning to `O=C(NCc1ccccn1)Nc1ccc2c(c1)OCO2`, the viability came out at 92.4%.

Consider `CCSc1nnc(NC(=O)CSc2ncccn2)s1`, for which the viability came out at 107%.

Consider `O=C(OCc1nnc(-c2ccc(Cl)cc2)o1)c1ccc(=O)n(Cc2ccccc2)n1`, for which the viability came to 95.1%.

Regarding `COc1ccc(C(=O)NCCn2ccc3ccccc32)c(OC)c1`, the viability amounted to 87.7%.

As for `O=C(NCc1cccs1)C1CCN(S(=O)(=O)c2cccs2)CC1`, the viability worked out at 102%.

Turning to `CCC(C)n1[nH]c(=O)c2c(C)cc(C)nc21` (stereo not given), the viability came out at 98.8%.

For `CC1(C)OC(=O)C(=CNC(CCC(N)=O)C(=O)O)C(=O)O1` (stereo not given), the viability worked out at 86.2%.

`O=c1c(CN2CCN(Cc3ccccc3)CC2)coc2ccc(Cl)cc12`: the viability turned out to be 95.7%.

On to `Cn1c(=O)[nH]c2cc3ccccc3cc21`, for which the viability was 95.6%.

For `COc1ccc(-c2[nH]nc3c2C(c2ccccc2OC(=O)N2CCOCC2)C(C#N)=C(N)O3)cc1` (stereo not given), the viability was 88.9%.

In the case of `COC(=O)C1=C(N)Oc2cc(C)[nH]c(=O)c2C1c1ccncc1` (stereo not given), the viability was found to be 94.7%.

On to `CCn1c2ccccc2c2cc(NC(=O)CSc3nnc(C4CC4)n3Cc3ccco3)ccc21`, for which the viability came out at 79%.

Regarding `O=C(CSc1nc2ncccc2[nH]1)Nc1ccc2c(c1)OCCO2`, the viability is 82%.

Turning to `CCSc1nnc(NC(=O)c2nn(C(C)C)c(=O)c3ccccc23)s1`, the viability is 79.4%.

The next assay is described as follows: yeast transport mutant growth inhibition pilot in 384-well plates, post-Golgi transport modulator project (AID 636). Conditions: absorbance 615 nm, about 18 h, stronger effect = higher value.
The inhibition is the relative decrease from the control value, in per cent. Take `Cc1sc2ncnc(OCC(=O)N3CCN(S(=O)(=O)c4ccc(Cl)cc4)CC3)c2c1C`: the inhibition was 0.53% (inactive).

On to `CCOC(=O)CNS(=O)(=O)c1c(C)noc1C`, for which the inhibition is -4.47% (inactive).

With `COC(=O)c1onc(C(=O)c2ccccc2)c1C(=O)OC`, the inhibition was -4.34% (inactive).

Take `O=C(O)c1cccc(CN2C(=O)SC(Nc3ccccc3)C2=O)c1` (stereo not given): the inhibition was -4.8% (inactive).

Consider `COC(=O)C1C(=O)c2c([nH]c(C(=O)OCCOC(C)C)c2C)CC1C` (stereo not given), for which the inhibition was -2.11% (inactive).

For the molecule `CCOC(=O)c1c(NC(=O)CSc2nnc(-c3ccc(OC)cc3)o2)sc2c1CCC2`, the inhibition is -0.26% (inactive).

With `O=C(c1cccnc1NCc1ccccc1)N1CCOCC1`, the inhibition is 1.08% (inactive).

With `O=C1CC(N2CCN(c3cccc(C(F)(F)F)c3)CC2)C(=O)N1c1ccccc1` (stereo not given), the inhibition was -2.08% (inactive).

On to `Cc1ccc(N=C2NC(=O)CS2)c(C)c1`, for which the inhibition is -5% (inactive).

Take `O=C(NCc1cccs1)C1CCCN(c2ncccn2)C1` (stereo not given): the inhibition is -2.4% (inactive).

For `Cc1cc2ncn(N)c2cc1C`, the inhibition was -7.7% (inactive).

As to `COc1ccccc1N1CCN(C(=O)CSc2nc(-c3ccccc3)cc(=O)[nH]2)CC1`, the inhibition was -3.16% (inactive).

Turning to `Cc1nn(-c2ccccc2)c(Cl)c1C(=O)NCC(=O)O`, the inhibition was -6.45% (inactive).

Regarding `COc1nc(N2CCOCC2)nc(-n2cccc2)n1`, the inhibition was -4.08% (inactive).

Turning to `CCSc1nnc(NC(=O)C(CC)(C(F)(F)F)C(F)(F)F)s1`, the inhibition is 0.41% (inactive).

As to `COC(=O)C1CCN(C(=O)NC(C)(C)C)CC1`, the inhibition is -5.27% (inactive).

Regarding `Cc1nn(-c2ccc(Cl)cc2)c2sc(C(=O)N3CCN(c4ccccn4)CC3)cc12`, the inhibition was -5.84% (inactive).

Turning to `COc1ccc(Oc2c(C)oc3cc(OC(=O)N4CCOCC4)ccc3c2=O)cc1`, the inhibition was -5.6% (inactive).

Regarding `C[C@@H]1C[C@H](O)c2cc(Cl)ccc2N1`, the inhibition was -5.84% (inactive).

As to `O=C(NCCCNC1CCCCC1)c1ccc(/C=N/O)nc1`, the inhibition was -0.91% (inactive).

As for `CC(=O)Nc1ccc(S(=O)(=O)N2CCC(c3nc4ccccc4[nH]3)CC2)cc1`, the inhibition is -3.78% (inactive).

For the molecule `CCOc1ccc(S(=O)(=O)Nc2ccccc2C(=O)Nc2ccccc2N2CCOCC2)cc1`, the inhibition was -6.67% (inactive).

Turning to `O=C(c1ccc(COc2c(F)c(F)c(F)c(F)c2F)o1)N1CCOCC1`, the inhibition is -5.81% (inactive).

Regarding `CC(C)[C@H](NC(=O)NC1CCCC1)C(=O)O`, the inhibition was -0.52% (inactive).

As for `CCOC(=O)C(C)(C)Sc1nc2c(cnn2-c2ccc(C)cc2)c(=O)[nH]1`, the inhibition was -1.95% (inactive).

As for `COc1ccccc1NC(=O)c1ccc(COc2ccccc2OC)o1`, the inhibition is -6.27% (inactive).

With `O=C(NCc1ccccn1)Nc1ccc2c(c1)OCO2`, the inhibition is -2.37% (inactive).

Take `CCSc1nnc(NC(=O)CSc2ncccn2)s1`: the inhibition was -5.07% (inactive).

Turning to `O=C(OCc1nnc(-c2ccc(Cl)cc2)o1)c1ccc(=O)n(Cc2ccccc2)n1`, the inhibition was -4.81% (inactive).

Regarding `COc1ccc(C(=O)NCCn2ccc3ccccc32)c(OC)c1`, the inhibition was -6.49% (inactive).

`O=C(NCc1cccs1)C1CCN(S(=O)(=O)c2cccs2)CC1`: the inhibition was -5.19% (inactive).

With `CCC(C)n1[nH]c(=O)c2c(C)cc(C)nc21` (stereo not given), the inhibition was -5.26% (inactive).

Regarding `CC1(C)OC(=O)C(=CNC(CCC(N)=O)C(=O)O)C(=O)O1` (stereo not given), the inhibition was 6.49% (inactive).

Regarding `O=c1c(CN2CCN(Cc3ccccc3)CC2)coc2ccc(Cl)cc12`, the inhibition was -4.81% (inactive).

For the molecule `Cn1c(=O)[nH]c2cc3ccccc3cc21`, the inhibition was -6.05% (inactive).

With `COc1ccc(-c2[nH]nc3c2C(c2ccccc2OC(=O)N2CCOCC2)C(C#N)=C(N)O3)cc1` (stereo not given), the inhibition is -1.58% (inactive).

On to `COC(=O)C1=C(N)Oc2cc(C)[nH]c(=O)c2C1c1ccncc1` (stereo not given), for which the inhibition was -0.79% (inactive).

For `CCn1c2ccccc2c2cc(NC(=O)CSc3nnc(C4CC4)n3Cc3ccco3)ccc21`, the inhibition is -6.45% (inactive).

For `O=C(CSc1nc2ncccc2[nH]1)Nc1ccc2c(c1)OCCO2`, the inhibition is -2.86% (inactive).

Take `CCSc1nnc(NC(=O)c2nn(C(C)C)c(=O)c3ccccc23)s1`: the inhibition was -5.39% (inactive).

These data come from PubChem BioAssay.
